Results published in PubChem BioAssay AID748 (Sanford-Burnham Center for Chemical Genomics, 2007).
About 100 (0.1%) of roughly 96,000 compounds were called active.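 Rule for the calls: active = displacement above 50% at 20 µM plus a fluorescence interference ratio under 1.5; inactive = the rest.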 Many of the other results were omitted from the sample, so actives are more common in it than they were. Potency and affinity values are given separately.

Biological target: Bcl-2-like protein 10 (Homo sapiens) (UniProt Q9HD36)
Assay: Bcl-B/TR3 peptide binding disruption – biochemical, fluorescence polarization, FITC-TR3 peptide, selectivity assay for Bfl-1 inhibitor project, primary screen (AID 748);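 note: plate controls were wells without compound for no effect and wells lacking Bcl-B protein for full effect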
Conditions: FP displacement of FITC-TR3 peptide from Bcl-B; at 20 µM; active compounds read high

displacement, inactive:
O=C(CN1CCCCC1)Nc1cccc(-n2cnnn2)c1 5.6%
CC(C)(C)C(=O)Nc1nc(C2CCCN2S(=O)(=O)c2ccc(Cl)cc2)cs1 (centres undefined) -7.5%
COc1ccc(-c2noc(CSc3nnc(Cc4ccccc4)n3-c3cccc(C)c3)n2)cc1OC -7.5%
COc1ccccc1OCC(=O)NCc1ccco1 2.1%
O=C(Cc1cccs1)Nc1nnc(CCc2ccccc2)s1 -0.1%
CCC(=O)Nc1cccc(Br)c1 -1.7%
COc1ccc(OCC(=O)N/N=C/c2ccc(O[C@@H]3O[C@H](CO)[C@@H](O)[C@H](O)[C@H]3O)cc2)cc1 -3.2%
CCOC(=O)c1ccccc1NC(=O)CC(C)CC(=O)O (centres undefined) -5.5%
O=[N+]([O-])c1ccc(-c2ccc(/C=N/c3c(-c4ccco4)nc4ccccn34)o2)cc1 7.3%
COc1ccc(NC(=O)C2CCCN(c3c4c(nc5ncnn35)CCC4)C2)cc1 (centres undefined) -4.1%
O=C1CC(=O)C(n2cncn2)C(c2c(F)cccc2Cl)C1 (centres undefined) 1.3%
CC(=O)N1N=C(c2ccc3nccnc3c2)CC1c1ccccc1 (centres undefined) 6%
CC1(C)CC(=O)C2=C(C1)c1c(ccc3ccccc13)NC2c1ccco1 (centres undefined) -4.8%
COc1cccc(C=Nc2ccccc2C(=O)Nc2nccs2)c1OC -10.6%
COCCCn1c2nc3ccccc3nc2c2c(=O)n(Cc3ccc(Cl)cc3)cnc21 -3.8%
Oc1ccc(-c2cn3c(n2)SCC3)cc1 -4.3%
CCCN(CCC)C(=O)Cn1c(=O)n(CCC(=O)NCCc2ccccc2)c(=O)c2ccccc21 1.2%
COC(=O)c1ccccc1OCC(=O)NC1CCCCC1 -0.5%
O=C(OC1CCCCC1)c1ccc(NC(=O)C2CCCCC2)cc1 6.4%
NC(=O)c1cc(N)ccc1N1CCCC1 7.2%
CCOC(=O)Cn1c(=O)oc2cc(S(=O)(=O)N3CCC(N4CCCCC4)CC3)ccc21 10%
O=C(N1CCOCC1)N1CCN(c2nc(-c3ccccc3)cs2)CC1 -0.8%
COc1ccc(C(=O)OCC(=O)c2ccc(C3CCCCC3)cc2)cc1 0.1%
Cc1ccc(NS(=O)(=O)c2ccc(C(=O)N3CCN(c4ccccn4)CC3)cc2)cc1 3.6%
COc1cc2c(cc1OC)CN(C(C)C(=O)Nc1ccc(NC(C)=O)cc1)CC2 (centres undefined) 2.9%
c1ccc2c(c1)nnn2Cc1nnc2sc(-c3ccncc3)nn12 -19.6%
O=C(Nc1ccc(N2CCCCC2)cc1)c1cccnc1Cl -16.3%
CC1(CC(=O)O)SC(=O)NC1=O (centres undefined) -6%
O=c1[nH][nH]c2nc(C(F)(F)F)cc(C(F)(F)F)c12 -9.8%
CCOC(=O)C(Cc1ccccc1)NC(=O)Cn1nnc(-c2ccc(SC)cc2)n1 (centres undefined) -16.2%
Clc1ccc(CN(Cc2ccccc2)C(c2cccs2)c2nnnn2C2CCCC2)cc1 (centres undefined) -9.7%
CCN(CCO)c1ccc(-n2c(N)c(C(=O)OC)c3nc4ccccc4nc32)cc1 12.6%
Cc1ccc2cccc(SCC(=O)N3CCOCC3)c2n1 1.9%
Cn1c(C(C#N)C(=O)c2ccco2)nc2ccccc21 (centres undefined) 13.4%
Cc1ccc(O)c(C(=O)c2cnn(-c3ccccc3)c2)c1 -8.5%
COc1cc(C(=O)NC2CC3CCCC(C2)N3CC(=O)Nc2ccccc2)cc(OC)c1OC (centres undefined) -5.3%
Nc1cc(C(=O)O)ccc1N1CCCCCC1 7%
O=C(CSc1nnc2c3ccccc3c3ccccc3c2n1)Nc1ccccc1 -29.6%
O=C(C[n+]1ccc(C(=O)N/N=C/c2ccc(Br)cc2)cc1)c1ccccc1 43.2%
Cc1ccc(CC(=O)OCCNC(=O)c2cccnc2)cc1 1.8%
NC(=O)NC(CC(=O)OCC(=O)NC(=O)NCc1ccco1)c1ccc(Cl)cc1 (centres undefined) 0.6%
COc1ccc2c(c1)c(=O)oc1cc(OCC(=O)NC3CC3)ccc12 -27.3%
O=C(NCc1ccccc1)c1ccc2nc(-c3ccco3)c(-c3ccco3)nc2c1 29.5%
CCc1ccc2[nH]c(=O)c(C3C(C#N)=C(N)Oc4c3ccc3cccnc43)cc2c1 (centres undefined) -4.7%
CC(=O)c1ccc2c(c1)C1C=CCC1C(c1ccncc1)N2 (centres undefined) -8.3%
COc1ccc(-c2cc(C(F)(F)F)nc(SCC(=O)N3CCOCC3)n2)cc1OC -2.2%
O=C1NC2(CCCCC2)NN1c1ccccc1 -5.6%
O=C(CCC1CCCC1)N1CCN(S(=O)(=O)Cc2ccccc2)CC1 -7.6%
CCn1c(SCC(N)=O)nc2sc3c(c2c1=O)CCCC3 1.5%
CCn1c(NN)nc2sc3c(c2c1=O)CCC3 -124%
CCC1CCCCN1C(=O)COC(=O)c1n[nH]c2ccccc12 (centres undefined) -6%
Cc1cc(C)c(C)c(S(=O)(=O)NCC(=O)O)c1C 2.8%
Cc1ccc(S(=O)(=O)NNC(=O)C2Cc3c(ccc4ccccc34)O2)cc1 (centres undefined) -1.6%
N/C(COc1ccc(F)cc1)=N\NC(=O)c1cccnc1Oc1ccccc1 12.1%
CC1(C)C(=O)Nc2ccccc2N1C(=O)COC(=O)C1CCCCC1 -3.4%
Cc1ccc(S(=O)(=O)N2CCCN(S(=O)(=O)c3ccc(C)c(C)c3)CC2)cc1C -11.3%
Cc1c(Cl)cccc1-n1c(SCC(=O)NCc2ccccc2Cl)nnc1-c1ccncc1 -10.8%
C=CCN1C(=O)/C(=C2/Sc3ccccc3N2C)SC1=Nc1ccccc1C -13%
Brc1ccc(-c2cn3c(n2)CCc2ccc4cccnc4c2-3)cc1 1%
COc1ccccc1-c1nnc(NC(=O)C(C)SC2=NCCS2)s1 (centres undefined) -10.4%
CC1(C)OC(=O)C2(Cc3ccccc3N3CCCCC32)C(=O)O1 (centres undefined) 3.5%
O=C(CN1C(=O)NC2(CCc3ccccc32)C1=O)c1ccc2c(c1)OCCO2 (centres undefined) -13.7%
COC(=O)C1Sc2[nH]c(=O)sc2C2c3ccccc3OC(=O)C12 (centres undefined) 0%
Cc1ccc(S(=O)(=O)N2CCN(C3CCN(Cc4ccccc4)CC3)CC2)cc1 6.6%
CCn1nc(C)c(NC(=O)CCSc2nc(-c3ccco3)cc(C(F)(F)F)n2)c1C -7%
O=C1CC(C(=O)O)S/C(=N\NC(=O)c2ccccc2)N1 (centres undefined) 0%
COCCn1c(=S)[nH]c2cc(OC)c(OC)cc2c1=O 3%
COc1ccc2c3c(cccc13)N(C)N=C2C 20.3%
Cc1ccccc1C(=O)c1cccn1CC(=O)NCc1ccc2c(c1)OCO2 -0.3%
Cc1ccccc1C(=O)/C=C1/c2ccccc2CC(C)(C)N1C 4.3%
CCCn1c(C)cc(-c2csc(N)n2)c1C 10.4%
CCNC(=O)CN1c2cccc3cccc(c23)S1(=O)=O -6.3%
COc1cccc2c1C(=O)CC2NC(=O)C(F)(F)F (centres undefined) -17.1%
COC(=O)c1ccc(Oc2c(C(F)(F)F)oc3c(CN4CCN(C)CC4)c(O)ccc3c2=O)cc1 4.9%
CCN(CC)S(=O)(=O)c1cc(C(=O)Nc2ccc(Cl)cn2)ccc1C -1.9%
O=c1oc2c3c4c(cc2c2c1CCC2)OCCN4CCC3 49.8%
COC(=O)c1ccccc1NC(=O)c1cc2ncc(Br)cn2n1 1.3%
COCCn1c(SCC(=O)Nc2nc(C)c(Cl)cc2Cl)nc2ccccc21 -7.3%
CCOC(=O)c1ccc(NC(=O)CSc2nnc(CNC(=O)c3ccccc3F)o2)cc1 0%
COCCNC(=O)CCCn1c(=O)c2ccccc2n(CC(=O)NCCC2=CCCCC2)c1=O -8.5%
COc1ccc(C2=Nn3c(nnc3-c3ccco3)SC2)cc1OC 5.3%
O=C(CCCN1C(=O)CCC1=O)Nc1ccccc1F 38.1%
O=C(C[n+]1ccc(C(=O)N/N=C/c2ccc(OCc3ccccc3)cc2)cc1)c1ccccc1 46.7%
CCOc1cc(N2CCOCC2)c(OCC)cc1NC(=O)c1cc(-c2ccco2)nc2ccccc12 25.3%
Cc1ccc(-c2nc3s/c(=C\c4ccco4)c(=O)n3n2)cc1 -14.4%
CCOC(=O)c1cc(CC)sc1NC(=O)CCC(=O)O 1.7%
CC(C)CN(C(=O)COC(=O)c1cc2ccccc2oc1=O)C1CCS(=O)(=O)C1 (centres undefined) -8.2%
COC(=O)c1cccc(NC(=O)COC(=O)CSc2nc(C)cc(C)n2)c1 -13.3%
Cc1cccc(C)c1NC(=O)CSc1nnc(-c2ccco2)c(-c2ccco2)n1 -4.1%
C/C(Cl)=C/Cn1c(=O)c2c(nc(Br)n2Cc2ccccc2)n(C)c1=O 4.3%
O=C(c1cc2c(s1)CCCCC2)N1CCN(c2ncccn2)CC1 -2.1%
CCCn1c(SCC(=O)NCCc2ccc(OC)c(OC)c2)nc2c1c(=O)n(C)c(=O)n2C -14.2%
O=C(O)C(Cc1ccccc1)n1cccc1 (centres undefined) 3.2%
CCn1c(Cn2nnc(-c3ccccc3)n2)nnc1SCC(=O)Nc1ccc(N(C)C)cc1 4.2%
O=C(Nc1ccc(-c2nnc(-c3ccco3)o2)cc1)C(c1ccccc1)c1ccccc1 3.9%
NC(=O)C1c2ccccc2CSc2ccccc21 (centres undefined) -22.4%
CCOc1ccccc1N1CCN(C(=O)c2cc3c(s2)CCC3)CC1 0.5%
CC(C)(C)C1CCC2(CC1)Nc1cccc3cccc(c13)N2 -38%
Cc1nnc2n(Cc3ccccc3)c(=O)c3c4c(sc3n12)COC(C)(C)C4 4.4%
